Measured values reported in PubChem BioAssay (EPA / NIEHS).
Values joined by “and” are separate entries in the source; they are usually repeats but may differ in a detail not shown here. Identical values can stand only once. Records with an inconclusive call do not appear. Some compounds were tested as several samples or in several runs, with calls that do not always agree. Active and inactive are the calls of the source. How the source made its calls, unless noted: active means hit-call score of the fitted dose curve at least 0.9, where 1 is the maximum; inconclusive means response in the unintended direction; inactive means score below 0.9.

Experiments:
[1] = molecular target: Nuclear receptor subfamily 1 group I member 3 (Homo sapiens) (UniProt Q14994); assay: ATG_CAR_TRANS: Attagene TRANS-FACTORIAL HepG2 Assay for human Constitutive Androstane Receptor (CAR) (AID 2282969); details: HepG2 Attagene TRANS-FACTORIAL CAR reporter;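 further: activators raise reporter mRNA above DMSO so AC50 marks induction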
How it was run: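 Transiently transfected HepG2, multiplex TRANS reporters (CAR-Gal4 chimera driving GAL4-UAS reporter). 24 h dosing. Readout: reporter transcript by RT-PCR + capillary electrophoresis, fluorescence intensity; positive direction vs DMSO.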

[2] = molecular target: X-box-binding protein 1 (Homo sapiens) (UniProt P17861); assay: ATG_Xbp1_CIS: Attagene CIS-FACTORIAL HepG2 Assay for human X-box Binding Protein 1 (XBP1) (AID 2282972; active means hit-call score of the fitted dose curve at least 0.9, where 1 is the maximum; inactive means score below 0.9); details: HepG2 XBP1 cis-element reporter, Attagene multiplex; actives raise or lower the signal
How it was run: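 Reporter transcripts were quantified by RT-PCR with fluorescent primer extension and capillary electrophoresis after 24 h chemical exposure. Cells: transiently transfected HepG2 carrying cis-regulated reporter constructs; data fitted bidirectionally relative to DMSO.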

[3] = ATG_M_19_TRANS: Attagene TRANS-FACTORIAL HepG2 Assay for M19 Transcription Factor (Internal Marker) (AID 2282974); details: HepG2 Attagene TRANS-FACTORIAL M19 internal marker reporter
How it was run: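 Multiplexed TRANS format: HepG2 liver cells bearing transient GAL4-UAS reporter units, chemical treatment 24 h, reporter transcripts quantified by RT-PCR plus capillary electrophoresis. DMSO defines baseline.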

[4] = ATG_GAL4_TRANS: Attagene TRANS-FACTORIAL HepG2 Assay for GAL4 (Internal Marker) (AID 2282976); details: HepG2 Attagene TRANS GAL4 internal marker reporter
How it was run: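 Fluorescence from capillary electrophoresis of labelled RT-PCR products quantifies reporter mRNA induction after 24 h dosing of HepG2 cells carrying transfected GAL4-UAS reporter transcription units. Vehicle DMSO serves as baseline.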

[5] = molecular target: Estrogen-related receptor gamma (Homo sapiens) (UniProt P62508); assay: ATG_ERRg_TRANS: Attagene TRANS-FACTORIAL HepG2 Assay for human Estrogen-Related Receptor gamma (ERRg) (AID 2282977); details: HepG2 Attagene TRANS reporter, ERRg transactivation;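 further: hits increase reporter signal over DMSO so potencies reflect activators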
How it was run: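 Induction of reporter transcripts through a chimeric NR-Gal4 protein is quantified in transfected human HepG2 liver cells after 24 h chemical exposure, using RT-PCR with capillary electrophoresis detection and DMSO as baseline.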

[6] = molecular target: Glucocorticoid receptor (Homo sapiens) (UniProt P04150); assay: ATG_GR_TRANS: Attagene TRANS-FACTORIAL HepG2 Assay for human Glucocorticoid Receptor (GR) (AID 2282978); details: HepG2 Attagene TRANS GR reporter, mRNA transcription;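 further: activators score as hits since higher reporter transcript over DMSO is fitted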
How it was run: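 Transiently transfected HepG2 cells express chimeric NR-GAL4 proteins acting on GAL4-UAS reporter units. Compounds are applied for 24 h. mRNA induction over DMSO is measured by capillary electrophoresis.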

[7] = molecular target: Nuclear receptor subfamily 4 group A member 2 (Homo sapiens) (UniProt P43354); assay: ATG_NURR1_TRANS: Attagene TRANS-FACTORIAL HepG2 Assay for human Nuclear Receptor Related Protein 1 (NURR1) (AID 2282985); details: HepG2 Attagene TRANS reporter, mRNA readout
How it was run: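 Endpoint: reporter mRNA increase relative to DMSO. HepG2 cells transfected with reporter units, treated 24 h; RNA processed by RT-PCR, labelling, HpaI digestion and capillary electrophoresis.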

[8] = molecular target: Transcriptional activator Myb (Homo sapiens) (UniProt P10242); assay: ATG_Myb_CIS: Attagene CIS-FACTORIAL HepG2 Assay for human Myeloblastosis (Myb) Proto-Oncogene Transcription Factor (AID 2282986; active means hit-call score of the fitted dose curve at least 0.9, where 1 is the maximum; inactive means score below 0.9); details: HepG2 Attagene CIS-FACTORIAL Myb reporter transcription; actives raise or lower the signal
How it was run: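 Using HepG2 liver cells bearing transiently transfected cis-promoter reporter constructs, the assay measures induction or loss of reporter mRNA after 24 hours of dosing. Detection used fluorescently labeled RT-PCR products separated by capillary electrophoresis.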

[9] = molecular target: Nuclear respiratory factor 1 (Homo sapiens) (UniProt Q16656); assay: ATG_NRF1_CIS: Attagene CIS-FACTORIAL HepG2 Assay for human Nuclear Respiratory Factor 1 (NRF1) Orphan Gene (AID 2282987; active means hit-call score of the fitted dose curve at least 0.9, where 1 is the maximum; inactive means score below 0.9); details: HepG2 NRF1 cis-element reporter, Attagene multiplex; actives raise or lower the signal
How it was run: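 Reporter mRNA induction or loss in HepG2 cells after 24 h dosing; cis-regulated reporter constructs report endogenous transcription-factor activity. Quantified by RT-PCR/capillary electrophoresis fluorescence, DMSO-referenced.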

[10] = ATG_NFI_CIS: Attagene CIS-FACTORIAL HepG2 Assay for human Nuclear Factor I (NFI) (AID 2282989; active means hit-call score of the fitted dose curve at least 0.9, where 1 is the maximum; inactive means score below 0.9); details: HepG2 cis-regulatory reporter, NFI response element transcription; actives raise or lower the signal
How it was run: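 After transient transfection of HepG2 with cis-promoter reporter constructs and 24 h dosing, RNA is reverse-transcribed, amplified, 6-FAM end-labelled and HpaI-digested before capillary analysis. Bidirectional curve fitting against DMSO.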

[11] = molecular target: Steroid hormone receptor ERR1 (Homo sapiens) (UniProt P11474); assay: ATG_ERRa_TRANS: Attagene TRANS-FACTORIAL HepG2 Assay for human Estrogen-Related Receptor alpha (ERRa) (AID 2282971); details: HepG2 Attagene TRANS reporter, ERRa transactivation
How it was run: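 HepG2 cells were transiently transfected with multiple GAL4-UAS reporter units, then dosed with compound for 24 h. Total RNA was reverse-transcribed, reporter cDNA PCR-amplified and fluorescently labelled, and fragments resolved by capillary electrophoresis; induction was compared with DMSO.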

[12] = molecular target: Bile acid receptor (Homo sapiens) (UniProt Q96RI1); assay: ATG_FXR_TRANS: Attagene TRANS-FACTORIAL HepG2 Assay for Farnesoid X Receptor (FXR) (AID 2282979); details: HepG2 Attagene TRANS FXR-GAL4 reporter transcription;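 further: hits raise reporter mRNA above DMSO so AC50 marks FXR activation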
How it was run: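 Chimeric FXR-GAL4 activity in transiently transfected human HepG2 liver cells is scored as induction of reporter mRNA after 24 h of dosing. Detection uses RT-PCR with fluorescent labelling and capillary electrophoresis, with DMSO serving as baseline.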

[13] = molecular target: Oxysterols receptor LXR-beta (Homo sapiens) (UniProt P55055); assay: ATG_LXRb_TRANS: Attagene TRANS-FACTORIAL HepG2 Assay for human Liver X Receptor beta (LXRb) (AID 2282981); details: HepG2 Attagene TRANS GAL4-LXRb reporter, mRNA
How it was run: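 Multiplexed reporter assay, HepG2, 24 h dosing. Fluorescence of labelled RT-PCR products after capillary electrophoresis gives transcript level; positive fitting direction relative to DMSO.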

[14] = molecular target: Hepatocyte nuclear factor 4-alpha (Homo sapiens) (UniProt P41235); assay: ATG_HNF4a_TRANS: Attagene TRANS-FACTORIAL HepG2 Assay for human Hepatocyte Nuclear Factor 4 alpha (HNF4a) (AID 2282982); details: HepG2 HNF4a transactivation reporter, mRNA readout
How it was run: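 Endpoint reflects transcriptional activation of a GAL4-UAS reporter by an HNF4a-GAL4 chimera in transfected HepG2 cells, 24 h post-dosing. Fluorescence from RT-PCR products separated by capillary electrophoresis; DMSO baseline.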

[15] = ATG_M_06_TRANS: Attagene TRANS-FACTORIAL HepG2 Assay for M06 Transcription Factor (Internal Marker) (AID 2282983); details: HepG2 Attagene TRANS M06 internal marker reporter
How it was run: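 Human liver HepG2 cells bearing transiently transfected chimeric NR-GAL4 reporter units were treated with chemicals for 24 h. Total RNA was reverse-transcribed, reporter sequences amplified and labelled, then quantified by capillary electrophoresis. Activity was fitted upward relative to DMSO.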

[16] = ATG_M_32_TRANS: Attagene TRANS-FACTORIAL HepG2 Assay for M32 Transcription Factor (Internal Marker) (AID 2282984); details: HepG2 Attagene TRANS M32 internal marker reporter;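 further: transcript level of a background control reporter unit measured by RT-PCR and capillary electrophoresis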
How it was run: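 Internal-marker readout from a multiplexed transcription reporter panel. HepG2 cells were transfected with GAL4-UAS reporter units, treated 24 hours, and reporter transcript levels determined by fluorescence after RT-PCR and capillary separation.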

[17] = molecular target: Oxysterols receptor LXR-alpha (Homo sapiens) (UniProt Q13133); assay: ATG_LXRa_TRANS: Attagene TRANS-FACTORIAL HepG2 Assay for human Liver X Receptor alpha (LXRa) (AID 2282980); details: HepG2 Attagene TRANS reporter, LXRa transactivation
How it was run: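 Transient HepG2 transfectants, 24 h dosing, RT-PCR/CE mRNA reporter quantitation; gain-of-signal vs DMSO.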

[18] = molecular target: Estrogen receptor (Homo sapiens) (UniProt P03372); assay: ATG_ERa_TRANS: Attagene TRANS-FACTORIAL HepG2 Assay for human Estrogen Receptor alpha (ERa) (AID 2282970); details: HepG2 Attagene TRANS ERa GAL4 reporter, mRNA
How it was run: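 Transfected HepG2 cells carrying GAL4-UAS-driven reporter units were dosed for 24 hours. Total RNA was reverse-transcribed, reporter sequences PCR-amplified, FAM-labelled, HpaI-digested and resolved by capillary electrophoresis. Increases over DMSO control defined activity.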

Measured: AC50

Sequence of Bile acid receptor (Homo sapiens) (Q96RI1 whole entry, looked up, the tested form may be a part): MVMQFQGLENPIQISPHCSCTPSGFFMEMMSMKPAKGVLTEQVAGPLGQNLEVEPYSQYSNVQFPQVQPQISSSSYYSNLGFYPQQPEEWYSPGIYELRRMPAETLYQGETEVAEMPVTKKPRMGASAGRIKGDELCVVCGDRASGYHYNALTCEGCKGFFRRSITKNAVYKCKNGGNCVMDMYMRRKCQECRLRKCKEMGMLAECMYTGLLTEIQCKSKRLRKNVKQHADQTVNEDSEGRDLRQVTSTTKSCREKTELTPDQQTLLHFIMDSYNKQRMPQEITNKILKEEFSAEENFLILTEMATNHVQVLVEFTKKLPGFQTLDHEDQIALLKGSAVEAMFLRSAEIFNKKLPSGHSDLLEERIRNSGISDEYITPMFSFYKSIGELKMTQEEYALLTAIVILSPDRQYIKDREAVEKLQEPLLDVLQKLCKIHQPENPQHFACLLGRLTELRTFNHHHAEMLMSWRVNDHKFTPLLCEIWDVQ
Sequence of X-box-binding protein 1 (Homo sapiens) (P17861 whole entry, looked up): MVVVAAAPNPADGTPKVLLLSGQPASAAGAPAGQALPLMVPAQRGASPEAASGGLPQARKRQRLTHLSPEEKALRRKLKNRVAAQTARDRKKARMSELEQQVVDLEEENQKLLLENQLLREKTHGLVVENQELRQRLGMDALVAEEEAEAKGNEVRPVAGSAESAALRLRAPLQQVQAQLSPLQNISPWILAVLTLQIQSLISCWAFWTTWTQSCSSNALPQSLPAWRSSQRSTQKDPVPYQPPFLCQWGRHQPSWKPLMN
Sequence of Glucocorticoid receptor (Homo sapiens) (P04150 whole entry, looked up, the tested form may be a part): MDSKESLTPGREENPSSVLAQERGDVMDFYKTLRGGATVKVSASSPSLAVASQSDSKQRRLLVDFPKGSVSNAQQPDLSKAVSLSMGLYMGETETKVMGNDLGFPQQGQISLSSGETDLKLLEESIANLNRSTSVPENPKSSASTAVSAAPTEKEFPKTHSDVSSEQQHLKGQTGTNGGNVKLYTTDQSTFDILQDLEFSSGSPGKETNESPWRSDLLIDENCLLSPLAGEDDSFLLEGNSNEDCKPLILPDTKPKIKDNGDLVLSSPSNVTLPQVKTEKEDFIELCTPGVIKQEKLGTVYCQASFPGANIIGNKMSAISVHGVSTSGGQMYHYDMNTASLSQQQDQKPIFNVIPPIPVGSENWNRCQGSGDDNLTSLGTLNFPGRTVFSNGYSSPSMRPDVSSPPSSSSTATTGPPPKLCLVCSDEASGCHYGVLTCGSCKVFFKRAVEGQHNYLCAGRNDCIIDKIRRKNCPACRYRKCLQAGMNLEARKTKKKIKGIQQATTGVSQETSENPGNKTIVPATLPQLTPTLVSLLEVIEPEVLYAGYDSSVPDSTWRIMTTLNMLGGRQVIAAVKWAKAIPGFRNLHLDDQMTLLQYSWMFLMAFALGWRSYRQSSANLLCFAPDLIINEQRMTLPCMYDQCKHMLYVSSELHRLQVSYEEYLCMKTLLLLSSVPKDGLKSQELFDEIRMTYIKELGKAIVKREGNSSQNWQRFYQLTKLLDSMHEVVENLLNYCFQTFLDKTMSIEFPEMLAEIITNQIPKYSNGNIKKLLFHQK
Sequence of Nuclear respiratory factor 1 (Homo sapiens) (Q16656 whole entry, looked up): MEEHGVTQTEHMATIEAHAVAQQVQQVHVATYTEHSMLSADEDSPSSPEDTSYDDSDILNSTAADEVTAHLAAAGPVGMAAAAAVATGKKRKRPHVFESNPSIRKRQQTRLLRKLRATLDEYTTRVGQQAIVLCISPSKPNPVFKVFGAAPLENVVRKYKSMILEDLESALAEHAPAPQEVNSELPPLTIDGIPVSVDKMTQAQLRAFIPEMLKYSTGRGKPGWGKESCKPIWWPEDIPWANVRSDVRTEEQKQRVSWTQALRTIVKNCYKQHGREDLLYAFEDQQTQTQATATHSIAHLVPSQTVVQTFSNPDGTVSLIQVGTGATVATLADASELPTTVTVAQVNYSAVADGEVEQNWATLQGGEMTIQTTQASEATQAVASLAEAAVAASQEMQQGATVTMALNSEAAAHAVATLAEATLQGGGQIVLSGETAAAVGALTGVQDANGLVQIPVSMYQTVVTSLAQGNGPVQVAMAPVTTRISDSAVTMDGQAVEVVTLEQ
Sequence of Estrogen-related receptor gamma (Homo sapiens) (P62508 whole entry, looked up, the tested form may be a part): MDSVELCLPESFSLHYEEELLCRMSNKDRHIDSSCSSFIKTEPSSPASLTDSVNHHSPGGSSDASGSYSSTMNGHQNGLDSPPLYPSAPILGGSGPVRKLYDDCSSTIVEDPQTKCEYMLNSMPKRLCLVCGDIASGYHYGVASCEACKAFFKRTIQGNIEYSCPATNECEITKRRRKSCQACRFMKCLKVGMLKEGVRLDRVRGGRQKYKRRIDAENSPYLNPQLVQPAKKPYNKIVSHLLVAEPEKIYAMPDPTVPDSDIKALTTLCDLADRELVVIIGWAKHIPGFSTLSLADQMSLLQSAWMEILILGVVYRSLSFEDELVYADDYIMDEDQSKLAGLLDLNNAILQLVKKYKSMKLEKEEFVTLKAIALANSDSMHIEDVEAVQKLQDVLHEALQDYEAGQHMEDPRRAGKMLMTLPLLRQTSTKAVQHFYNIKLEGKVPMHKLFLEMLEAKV
Sequence of Oxysterols receptor LXR-beta (Homo sapiens) (P55055 whole entry, looked up, the tested form may be a part): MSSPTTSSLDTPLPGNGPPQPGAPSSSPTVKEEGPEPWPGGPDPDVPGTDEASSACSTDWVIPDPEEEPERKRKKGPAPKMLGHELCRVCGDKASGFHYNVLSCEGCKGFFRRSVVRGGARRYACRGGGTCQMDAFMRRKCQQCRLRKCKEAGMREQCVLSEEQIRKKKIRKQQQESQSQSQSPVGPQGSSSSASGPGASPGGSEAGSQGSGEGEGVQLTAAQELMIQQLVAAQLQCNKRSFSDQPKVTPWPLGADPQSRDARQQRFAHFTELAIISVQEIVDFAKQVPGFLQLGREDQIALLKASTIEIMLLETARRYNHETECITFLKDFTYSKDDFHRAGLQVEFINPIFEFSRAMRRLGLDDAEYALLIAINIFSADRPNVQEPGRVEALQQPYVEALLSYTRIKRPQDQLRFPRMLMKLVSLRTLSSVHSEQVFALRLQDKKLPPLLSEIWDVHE
Sequence of Hepatocyte nuclear factor 4-alpha (Homo sapiens) (P41235 whole entry, looked up, the tested form may be a part): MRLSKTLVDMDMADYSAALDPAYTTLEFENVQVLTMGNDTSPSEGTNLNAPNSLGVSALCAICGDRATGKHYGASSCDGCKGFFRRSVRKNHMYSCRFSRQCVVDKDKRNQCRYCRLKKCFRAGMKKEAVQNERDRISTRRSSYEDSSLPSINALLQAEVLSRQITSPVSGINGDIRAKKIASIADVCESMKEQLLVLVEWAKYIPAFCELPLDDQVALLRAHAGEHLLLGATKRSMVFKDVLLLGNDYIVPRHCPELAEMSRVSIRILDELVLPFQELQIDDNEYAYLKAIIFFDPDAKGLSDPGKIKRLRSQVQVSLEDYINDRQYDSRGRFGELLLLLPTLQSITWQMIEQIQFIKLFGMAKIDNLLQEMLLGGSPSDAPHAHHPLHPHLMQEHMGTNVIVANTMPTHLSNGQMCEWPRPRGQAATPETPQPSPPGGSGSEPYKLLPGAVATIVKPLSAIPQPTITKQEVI
Sequence of Nuclear receptor subfamily 1 group I member 3 (Homo sapiens) (Q14994 whole entry, looked up, the tested form may be a part): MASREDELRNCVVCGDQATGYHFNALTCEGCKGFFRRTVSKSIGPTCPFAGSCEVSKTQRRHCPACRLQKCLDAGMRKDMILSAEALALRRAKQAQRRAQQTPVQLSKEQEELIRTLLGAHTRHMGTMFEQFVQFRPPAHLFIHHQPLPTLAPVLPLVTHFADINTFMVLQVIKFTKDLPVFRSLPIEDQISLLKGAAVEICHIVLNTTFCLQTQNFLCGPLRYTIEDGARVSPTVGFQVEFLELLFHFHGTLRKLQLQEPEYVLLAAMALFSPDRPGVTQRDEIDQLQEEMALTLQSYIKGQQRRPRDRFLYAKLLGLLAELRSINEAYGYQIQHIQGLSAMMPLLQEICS
Sequence of Transcriptional activator Myb (Homo sapiens) (P10242 whole entry, looked up): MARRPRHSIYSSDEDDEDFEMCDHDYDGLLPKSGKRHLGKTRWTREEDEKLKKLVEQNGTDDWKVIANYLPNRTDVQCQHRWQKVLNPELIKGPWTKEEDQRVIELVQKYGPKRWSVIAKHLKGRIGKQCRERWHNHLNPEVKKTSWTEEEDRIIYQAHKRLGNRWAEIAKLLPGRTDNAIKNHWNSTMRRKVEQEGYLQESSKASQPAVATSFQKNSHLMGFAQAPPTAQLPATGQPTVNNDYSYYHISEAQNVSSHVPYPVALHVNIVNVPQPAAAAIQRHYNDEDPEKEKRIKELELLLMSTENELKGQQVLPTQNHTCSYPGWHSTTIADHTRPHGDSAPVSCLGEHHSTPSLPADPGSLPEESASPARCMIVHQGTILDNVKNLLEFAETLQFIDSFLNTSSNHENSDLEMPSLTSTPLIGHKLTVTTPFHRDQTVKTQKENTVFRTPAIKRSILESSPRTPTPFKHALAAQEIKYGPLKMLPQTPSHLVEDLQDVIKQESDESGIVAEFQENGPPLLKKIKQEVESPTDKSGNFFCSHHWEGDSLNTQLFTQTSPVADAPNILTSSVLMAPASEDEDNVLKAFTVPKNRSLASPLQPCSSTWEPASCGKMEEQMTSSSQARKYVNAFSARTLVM
Sequence of Steroid hormone receptor ERR1 (Homo sapiens) (P11474 whole entry, looked up, the tested form may be a part): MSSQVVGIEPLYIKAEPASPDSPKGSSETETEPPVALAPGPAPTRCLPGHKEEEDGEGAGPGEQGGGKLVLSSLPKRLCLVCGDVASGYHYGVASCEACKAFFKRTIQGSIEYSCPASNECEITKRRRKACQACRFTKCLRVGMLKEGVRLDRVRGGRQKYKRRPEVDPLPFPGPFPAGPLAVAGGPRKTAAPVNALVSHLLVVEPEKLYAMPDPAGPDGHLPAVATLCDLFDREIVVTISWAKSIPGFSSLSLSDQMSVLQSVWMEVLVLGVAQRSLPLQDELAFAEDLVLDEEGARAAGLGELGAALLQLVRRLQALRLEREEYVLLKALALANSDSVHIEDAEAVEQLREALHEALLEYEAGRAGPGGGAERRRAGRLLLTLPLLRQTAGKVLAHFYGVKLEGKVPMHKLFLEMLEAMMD

CCC(C)c1ccccc1O (stereo not given)
inactive: [1] | [2] | [3] | [4] | [5] | [6] | [7] | [8] | [9] | [10]

O=C(O)C(F)(F)OC(F)(F)C(F)(F)OC(F)(F)C(F)(F)OC(F)(F)C(F)(F)C(F)(F)C(F)(F)F
inactive: [1] | [11] | [3] | [4] | [5] | [6] | [12] | [13] | [14] | [15] | [16] | [8] | [10]
active: [2] 41.2 µM and 25.4 µM | [12] 27 µM | [14] 84.7 µM | [7] 13.4 µM and 16.6 µM | [10] 80.8 µM

CC(O)COc1ccccc1 (stereo not given)
inactive: [3] | [6] | [12] | [17] | [14] | [16] | [8] | [10]
active: [13] 26.1 µM

Cc1ccc(C)c(S(=O)(=O)O)c1
inactive: [1] | [2] | [4] | [15] | [16] | [7] | [8] | [10]

O=S(=O)(O)c1ccccc1
inactive: [2] | [5] | [6] | [12] | [13] | [14] | [16] | [8] | [9] | [10]

Brc1cc(Br)c(Oc2c(Br)cc(Br)c(Br)c2Br)cc1Br
not listed: [1] | [4] | [7] | [14] | [17]
inactive: all other assays above

Cc1cc(Cc2cc(C)cc(C(C)(C)C)c2O)c(O)c(C(C)(C)C)c1
inactive: [18] | [3] | [12] | [17] | [13] | [15]
active: [8] 25.6 µM | [9] 180 µM | [10] 25.8 µM

CC(=O)Nc1ccc(O)cc1
inactive: [2] | [15] | [16] | [8]

Cc1cc(C(C)(C)C)c(O)c(C(C)(C)C)c1
active: [2] 33.4 µM and 89.6 µM | [6] 100 µM | [7] 820 nM | [9] 94.7 µM | [10] 51.6 µM and 20.5 µM
inactive: [1] | [3] | [12] | [13] | [15] | [16] | [8] | [9]

NCCN
inactive: [2] | [3] | [4] | [16] | [7] | [8] | [9] | [10]

NC(=NCCCCCCN=C(N)/N=C(\N)Nc1ccc(Cl)cc1)/N=C(\N)Nc1ccc(Cl)cc1
inactive: [1] | [2] | [6] | [13] | [14] | [16] | [7] | [8] | [10]
active: [6] 25.3 µM | [13] 24.1 µM | [14] 25.7 µM | [8] 18.3 µM and 48.2 µM

CCCCCCCCCCCC
inactive: [2] | [3] | [4] | [6] | [13] | [16] | [7] | [8] | [9] | [10]
